This note sets out measurements from ChEMBL document CHEMBL1961873, “Compounds: GSK PKIS; Assays: Nanosyn kinase panel” (2012).

In assay [1] the target is T1, Serine/threonine-protein kinase TBK1 (Homo sapiens) (UniProt Q9UHD2).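 Further: values are mean inhibition of TBK1, screened as part of the GSK published kinase inhibitor set.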
T1 sequence (whole entry): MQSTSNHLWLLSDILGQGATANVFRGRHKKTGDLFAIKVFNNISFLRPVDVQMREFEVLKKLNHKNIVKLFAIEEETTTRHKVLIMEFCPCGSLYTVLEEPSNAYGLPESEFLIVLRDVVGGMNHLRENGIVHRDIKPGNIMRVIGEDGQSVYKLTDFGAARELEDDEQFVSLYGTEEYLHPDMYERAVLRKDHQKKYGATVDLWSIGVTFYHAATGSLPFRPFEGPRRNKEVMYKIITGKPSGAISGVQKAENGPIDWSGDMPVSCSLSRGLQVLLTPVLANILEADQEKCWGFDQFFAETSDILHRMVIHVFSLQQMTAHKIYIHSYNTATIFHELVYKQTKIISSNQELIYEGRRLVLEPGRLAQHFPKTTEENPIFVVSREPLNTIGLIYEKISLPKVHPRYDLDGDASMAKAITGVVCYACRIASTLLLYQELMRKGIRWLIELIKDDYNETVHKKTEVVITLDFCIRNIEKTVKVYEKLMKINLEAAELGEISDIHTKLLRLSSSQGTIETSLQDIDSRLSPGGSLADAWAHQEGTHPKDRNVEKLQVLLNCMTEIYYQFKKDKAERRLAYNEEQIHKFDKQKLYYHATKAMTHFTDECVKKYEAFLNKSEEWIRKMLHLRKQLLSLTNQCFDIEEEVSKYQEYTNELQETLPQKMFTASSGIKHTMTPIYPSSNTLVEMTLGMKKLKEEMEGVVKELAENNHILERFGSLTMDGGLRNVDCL
The following applies: at 1 µM.

For assay [2], the target named is T2, Testis-specific serine/threonine-protein kinase 1 (Homo sapiens) (UniProt Q9BXA7).
T2 sequence (whole entry): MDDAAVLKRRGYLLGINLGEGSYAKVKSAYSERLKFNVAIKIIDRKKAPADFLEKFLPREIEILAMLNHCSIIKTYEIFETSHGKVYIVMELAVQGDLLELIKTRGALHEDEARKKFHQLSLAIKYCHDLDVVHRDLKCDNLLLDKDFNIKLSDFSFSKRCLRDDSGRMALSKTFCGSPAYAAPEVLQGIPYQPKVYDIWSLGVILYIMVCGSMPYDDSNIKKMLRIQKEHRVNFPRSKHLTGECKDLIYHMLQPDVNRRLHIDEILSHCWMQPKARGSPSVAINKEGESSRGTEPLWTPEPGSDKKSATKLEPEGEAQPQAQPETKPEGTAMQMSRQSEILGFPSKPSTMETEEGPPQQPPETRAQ
As to conditions: at 0.1 µM.

In assay [3] the target is T2, Testis-specific serine/threonine-protein kinase 1 (Homo sapiens). The following applies: at 1 µM.
The target in assay [4] is T3, Testis-specific serine/threonine-protein kinase 2 (Homo sapiens) (UniProt Q96PF2).
T3 sequence (whole entry): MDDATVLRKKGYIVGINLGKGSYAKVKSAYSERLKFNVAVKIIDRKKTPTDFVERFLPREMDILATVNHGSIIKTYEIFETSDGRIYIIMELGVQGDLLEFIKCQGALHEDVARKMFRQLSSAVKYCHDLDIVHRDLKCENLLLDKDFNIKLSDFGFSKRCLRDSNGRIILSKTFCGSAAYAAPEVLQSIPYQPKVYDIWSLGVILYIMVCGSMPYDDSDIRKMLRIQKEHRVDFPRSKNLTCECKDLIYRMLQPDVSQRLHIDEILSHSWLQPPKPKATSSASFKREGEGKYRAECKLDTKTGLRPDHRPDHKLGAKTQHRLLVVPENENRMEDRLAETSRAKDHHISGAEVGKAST
The following applies: at 0.1 µM.

Assay [5] has as its target T3, Testis-specific serine/threonine-protein kinase 2 (Homo sapiens). As to conditions: at 1 µM.
Assay [6] addresses Casein kinase I isoform alpha (Homo sapiens) (UniProt P48729). As to conditions: at 0.1 µM.
For assay [7] the target is unchanged. As to conditions: at 1 µM.
Assay [8] has as its target Casein kinase I isoform gamma-1 (Homo sapiens) (UniProt Q9HCP0). As to conditions: at 0.1 µM.
Assay [9] shares this target. The following applies: at 1 µM.
Assay [10] deals with Casein kinase I isoform gamma-2 (Homo sapiens) (UniProt P78368). The following applies: at 0.1 µM.

Structures are written as SMILES. “And” between values parts separate entries of the source, which are not always exact repeats. Equal values may be shown once.

Sequence of Casein kinase I isoform gamma-1 (Homo sapiens) (Q9HCP0 whole entry, looked up, canonical isoform): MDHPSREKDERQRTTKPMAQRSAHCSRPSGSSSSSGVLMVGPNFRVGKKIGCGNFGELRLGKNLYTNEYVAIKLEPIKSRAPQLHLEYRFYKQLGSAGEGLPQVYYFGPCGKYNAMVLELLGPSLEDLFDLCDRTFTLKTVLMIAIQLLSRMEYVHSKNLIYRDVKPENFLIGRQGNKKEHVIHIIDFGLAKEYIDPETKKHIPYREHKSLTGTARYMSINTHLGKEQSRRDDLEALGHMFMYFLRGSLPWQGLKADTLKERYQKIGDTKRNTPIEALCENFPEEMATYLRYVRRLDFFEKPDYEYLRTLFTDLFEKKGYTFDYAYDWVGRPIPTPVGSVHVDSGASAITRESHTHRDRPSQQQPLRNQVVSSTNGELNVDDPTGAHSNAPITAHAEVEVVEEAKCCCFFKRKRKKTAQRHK
Sequence of Casein kinase I isoform alpha (Homo sapiens) (P48729 2-337 limits assumed): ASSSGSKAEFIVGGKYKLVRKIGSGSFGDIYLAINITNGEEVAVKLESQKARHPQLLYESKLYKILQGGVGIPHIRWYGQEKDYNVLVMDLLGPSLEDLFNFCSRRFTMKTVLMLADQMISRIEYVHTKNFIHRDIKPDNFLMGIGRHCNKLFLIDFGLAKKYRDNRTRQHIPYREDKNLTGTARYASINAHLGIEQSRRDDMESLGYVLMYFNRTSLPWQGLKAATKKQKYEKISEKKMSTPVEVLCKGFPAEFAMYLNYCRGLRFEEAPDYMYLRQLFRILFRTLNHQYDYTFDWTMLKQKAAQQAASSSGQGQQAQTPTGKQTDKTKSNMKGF
Sequence of Casein kinase I isoform gamma-2 (Homo sapiens) (P78368 whole entry, looked up, canonical isoform): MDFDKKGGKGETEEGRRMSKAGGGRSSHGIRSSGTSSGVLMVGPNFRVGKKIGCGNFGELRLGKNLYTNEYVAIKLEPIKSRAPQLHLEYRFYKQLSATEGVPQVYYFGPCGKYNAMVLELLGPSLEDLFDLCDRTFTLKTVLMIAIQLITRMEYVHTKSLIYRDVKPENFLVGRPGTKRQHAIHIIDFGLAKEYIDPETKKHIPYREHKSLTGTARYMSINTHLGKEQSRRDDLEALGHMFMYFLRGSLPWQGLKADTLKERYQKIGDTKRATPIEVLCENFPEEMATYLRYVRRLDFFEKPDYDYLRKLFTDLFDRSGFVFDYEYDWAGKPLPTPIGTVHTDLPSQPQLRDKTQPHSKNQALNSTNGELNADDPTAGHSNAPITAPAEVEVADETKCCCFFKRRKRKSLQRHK

With `COc1cccc(-n2ncc3c(N/N=C/c4ccc(C(=O)NCCN(C)C)cc4)ncnc32)c1`, the inhibition in assay [1] was 11.2%; in [2], 1.35%; in assay [3] it was 0.43%; in assay [4], -0.44%; in [5] it was -0.81%; in [6], 1.58%. For the same compound, the inhibition in [7] is 7.14%; in [8], 2.73%; in assay [9], 11.7%; in assay [10], 1.5%.

On to `Nc1nccc(-c2c(-c3ccc(F)cc3)ncn2C2CCNCC2)n1`, for which the inhibition in assay [1] was -0.8% and 3.12%; in [2] it was -0.43% and -0.33%; in assay [3] it was -1.08% and -1.15%; in assay [4], -2.53% and 0.42%; in [5], -0.67% and -0.42%; in assay [6], 61.4% and 67%. For the same compound, the inhibition in assay [7] was 85% and 86.4%; in [8], -1.9% and 1.36%; in assay [9], 8.77% and 13.7%; in assay [10], -1.89% and 0.78%.

For the compound `CNC(=O)c1cncc(/C=C/c2ccccc2C)c1`, the inhibition in [1] is 6.39%; in assay [2] it was 4.49%; in [3] it was 5.13%; in assay [4] it was 3.39%; in assay [5] it was 2.6%; in assay [6], 1.22%. For the same compound, the inhibition in assay [7] was determined as 5.05%; in assay [8], 2.73%; in [9], 3.62%; in assay [10], 2.46%.

Take `OCCCNc1nccc(-c2c(-c3ccc(F)cc3)nn3cc(C(F)(F)F)ccc23)n1`: the inhibition in assay [1] was 5.25%; in assay [2], 1.75%; in assay [3] it was -0.99%; in [4], 1.56%; in assay [5] it was -2.79%; in assay [6] it was 8.54%. The inhibition amounted to 28.7% in [7], 1.82% in assay [8], 4.37% in assay [9] and 0.31% in assay [10].

As for `CNC(=O)c1sc(-n2cnc3cc(OC)c(OC)cc32)cc1OCc1ccccc1C(F)(F)F`, the inhibition was found to be 4.39% in assay [1]; 1.24% in [2]; 1.63% in assay [3]; 1.51% in assay [4]; 1.01% in [5]; 0.44% in assay [6]. For the same compound, the inhibition worked out at 2.65% in assay [7], 3.33% in [8], 3.86% in [9] and 3.4% in [10].

As to `CCN1CCC(C(=O)Nc2n[nH]c3nnc(-c4cccc(F)c4F)cc23)CC1`, the inhibition was 0.85% in assay [1]; -0.97% in assay [2]; -0.75% in assay [3]; 0.04% in assay [4]; 0.43% in [5]; -1.81% in assay [6]. Further, the inhibition in assay [7] is -0.5%; in assay [8] it was 1.73%; in [9], -0.13%; in [10] it was -0.42%.

Take `Fc1ccc(Nc2nccc(-c3c(-c4ccc(C(F)(F)F)cc4)nn4ncccc34)n2)cc1F`: the inhibition in assay [1] is 5.12%; in assay [2], 2.94%; in assay [3] it was 0.83%; in assay [4], 0.43%; in assay [5], -1.83%; in assay [6], 8.3%. In addition, the inhibition in assay [7] was 5.37%; in [8], 3.69%; in [9], 4.68%; in [10], 1.53%.

Take `COc1ccc(-c2nn3ncccc3c2-c2ccnc(Nc3ccc(F)c(F)c3)n2)cc1`: the inhibition amounted to 5.55% in [1]; 4.21% in [2]; 5.79% in assay [3]; 2.03% in assay [4]; 5.03% in [5]; 4.64% in assay [6]. Moreover, the inhibition turned out to be 6.66% in [7], 4.01% in [8], 4.36% in assay [9] and 3.31% in assay [10].

Consider `CS(=O)(=O)CCNCc1ccoc1-c1ccc2ncnc(Nc3ccc(OCc4ccccc4)cc3)c2c1`, for which the inhibition in [1] is -2.25%; in assay [2], 0.51%; in assay [3] it was 0.84%; in [4], 1.17%; in assay [5] it was 0.75%; in assay [6], 1.49%. For the same compound, the inhibition was -0.39% in [7], 0.5% in assay [8], 1.25% in assay [9] and 0.24% in assay [10].

For `CC1(C)CC(n2cnc(-c3ccc(F)cc3)c2-c2ccnc(N)n2)CC(C)(C)N1`, the inhibition amounted to 0.35% in [1]; 1.43% in assay [2]; 2.2% in assay [3]; 0.62% in assay [4]; 2.34% in assay [5]; 12.5% in assay [6]. Besides, the inhibition in assay [7] was 58.5%; in [8], 0.31%; in assay [9], 2.25%; in assay [10] it was 0.35%.

`Cc1nnc(-c2cccc(-c3ccc(C(=O)NCC4CC4)cc3)c2)o1`: the inhibition in assay [1] turned out to be 6.92%; in assay [2], 4.11%; in assay [3], 5.87%; in assay [4], 2.89%; in assay [5], 3.75%; in assay [6], 1.99%. Also, the inhibition in [7] worked out at 5.86%; in [8] it was 4.47%; in assay [9] it was 4.29%; in [10], 2.71%.

Turning to `COc1cc2c(cc1Nc1nc(Nc3cccc(F)c3C(N)=O)c3cc[nH]c3n1)N(C(=O)CN1CCN(C(C)C)CC1)CC2`, the inhibition was 3.05% in assay [1]; 5.1% in [2]; 31.9% in assay [3]; 2.49% in [4]; 12.4% in assay [5]; 1.84% in assay [6]. The inhibition is 11.4% in assay [7], 2.53% in [8], 5.76% in assay [9] and 2.46% in assay [10].

For the compound `Nc1ncnc2occ(-c3ccc(NC(=O)Nc4cc(C(F)(F)F)ccc4F)cc3)c12`, the inhibition in assay [1] was 6.12% and 3.01%; in [2], 0.74% and -0.54%; in [3], -2.13% and 0.25%; in assay [4], 0.34% and -1.88%; in assay [5], -2.39% and -1.51%; in [6], -0.66% and -1.83%. Besides, the inhibition in assay [7] was 4.18% and -1.62%; in assay [8], 1.37% and -1.43%; in assay [9] it was 5.11% and 0.87%; in [10], 0.83% and -2.39%.

Regarding `Cc1cc(O)cc(C)c1/C=C/c1cncc(C(=O)OC(C)(C)C)c1`, the inhibition came out at 2.33% in [1]; 2.62% in assay [2]; 1.67% in assay [3]; 1.48% in assay [4]; 1.69% in assay [5]; 1.27% in [6]. The inhibition in assay [7] worked out at 3.48%; in assay [8], 2.21%; in assay [9], 2.97%; in assay [10], 1.74%.

As for `COc1ccc2ncn(-c3cc(O[C@H](C)c4ccccc4C(F)(F)F)c(C(N)=O)s3)c2c1`, the inhibition in assay [1] is -0.87%; in assay [2], 1.48%; in [3], 1.53%; in [4], -0.29%; in assay [5], 0.97%; in assay [6], 0.31%. Besides, the inhibition in assay [7] was 2.23%; in assay [8], -1.06%; in assay [9], -0.1%; in assay [10] it was -0.92%.

`c1cnn2ncc(-c3ccnc(NCCCN4CCOCC4)n3)c2c1`: the inhibition in [1] was determined as 1.95%; in assay [2], 3.58%; in [3], 2.58%; in [4], 2.3%; in [5], 1.85%; in assay [6] it was 2.74%. Further, the inhibition in assay [7] stood at 16.4%; in assay [8], 3.57%; in assay [9], 4.83%; in assay [10] it was 3.07%.
